{
  "source": "paper PMC4336329",
  "about": "(PLoS ONE, 2015)",
  "note": "Among all 310,000 compounds or so, about 14,000 (4.5%) showed an effect of 50% or more. Effects have a minus sign here. Many of the other results were omitted from the sample, so strong results are more common in it than they were.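 Note: peak tail current of the secondary pulse compared with the same well before compound.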",
  "data": [
    {"biological_target": "human ether-à-go-go-related gene (hERG) potassium channel (human, UniProt Q12809)", "sequence (Q12809 whole entry, looked up)": "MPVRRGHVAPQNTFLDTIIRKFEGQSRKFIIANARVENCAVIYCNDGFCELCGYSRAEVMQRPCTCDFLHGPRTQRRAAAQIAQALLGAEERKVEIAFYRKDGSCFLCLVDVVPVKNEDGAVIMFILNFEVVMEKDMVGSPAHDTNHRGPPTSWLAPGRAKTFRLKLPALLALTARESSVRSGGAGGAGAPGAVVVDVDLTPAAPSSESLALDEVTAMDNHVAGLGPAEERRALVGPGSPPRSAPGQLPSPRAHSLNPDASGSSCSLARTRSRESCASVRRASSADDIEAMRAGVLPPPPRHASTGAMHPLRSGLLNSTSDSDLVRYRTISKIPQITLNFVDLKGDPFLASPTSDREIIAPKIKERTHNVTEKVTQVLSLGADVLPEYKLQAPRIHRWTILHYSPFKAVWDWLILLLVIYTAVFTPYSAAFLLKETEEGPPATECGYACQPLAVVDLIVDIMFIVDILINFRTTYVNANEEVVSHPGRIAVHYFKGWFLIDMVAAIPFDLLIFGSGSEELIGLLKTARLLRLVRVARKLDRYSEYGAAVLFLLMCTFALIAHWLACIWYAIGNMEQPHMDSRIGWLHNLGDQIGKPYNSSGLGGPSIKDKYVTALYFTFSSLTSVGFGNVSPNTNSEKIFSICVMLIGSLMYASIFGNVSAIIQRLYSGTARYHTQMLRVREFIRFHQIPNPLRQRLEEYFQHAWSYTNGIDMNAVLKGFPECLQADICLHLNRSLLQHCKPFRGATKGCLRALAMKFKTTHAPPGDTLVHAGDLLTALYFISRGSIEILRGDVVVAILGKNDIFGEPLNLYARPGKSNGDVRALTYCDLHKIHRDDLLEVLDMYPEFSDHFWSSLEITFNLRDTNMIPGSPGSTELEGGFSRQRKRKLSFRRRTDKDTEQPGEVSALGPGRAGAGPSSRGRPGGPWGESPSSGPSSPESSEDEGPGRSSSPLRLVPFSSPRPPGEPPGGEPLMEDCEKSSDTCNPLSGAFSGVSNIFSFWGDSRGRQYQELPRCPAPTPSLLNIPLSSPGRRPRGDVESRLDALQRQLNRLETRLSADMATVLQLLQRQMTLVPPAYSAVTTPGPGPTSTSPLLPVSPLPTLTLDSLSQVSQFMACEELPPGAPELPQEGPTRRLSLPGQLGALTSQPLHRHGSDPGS", "experiment": "primary screen, population patch clamp on CHO cells stably expressing hERG; higher = less effect of the substance", "units": {"hERG current change (%, negative = inhibition) at 10uM": "%"}, "values": [
      {"smiles": "O=C(CCS(=O)(=O)c1ccccc1)Nc1ccc(Cl)cn1", "hERG current change (%, negative = inhibition) at 10uM": -3.42},
      {"smiles": "CCOC(=O)c1c(C)c(C(=O)Nc2ccc(N(C)C)cc2)c(C)n1CC", "hERG current change (%, negative = inhibition) at 10uM": -1.83},
      {"smiles": "COc1cc(Cl)c(C)cc1NC(=O)c1ccccc1NC(=O)CN1CCOCC1", "hERG current change (%, negative = inhibition) at 10uM": -58.7},
      {"smiles": "CC1(C)CC(=O)C(C=NCCN2CCN(C(=O)Cc3ccc(F)cc3)CC2)=C(O)C1", "hERG current change (%, negative = inhibition) at 10uM": -23.5},
      {"smiles": "CCCN1C(=O)/C(=C/C=C2\\N(CC)c3ccccc3C2(C)C)SC1=S", "hERG current change (%, negative = inhibition) at 10uM": 8.96},
      {"smiles": "CC(=O)N(\\C=C/C=C/C=C1\\Sc2ccccc2C1=O)c1ccccc1", "hERG current change (%, negative = inhibition) at 10uM": -3.47},
      {"smiles": "CCOC(=O)N1CCN(CC(O)COc2ccc(C)c(C)c2)CC1.Cl", "note": "(stereo not shown)", "hERG current change (%, negative = inhibition) at 10uM": 6.64},
      {"smiles": "COc1ccc(CN2CC(=O)N3[C@H]4c5ccccc5OC[C@@H]4[C@H](c4ccccc4)[C@]3(C)C2=O)cc1", "hERG current change (%, negative = inhibition) at 10uM": 15.3},
      {"smiles": "COc1ccc(CN2C(=O)c3ccccc3C(/C=N\\OCc3ccc(C)cc3)C2=O)cc1", "note": "(stereo not shown)", "hERG current change (%, negative = inhibition) at 10uM": 8.84},
      {"smiles": "COc1ccc(C2CC(c3ccccc3)=NN2C(=O)CCC(=O)O)cc1", "note": "(stereo not shown)", "hERG current change (%, negative = inhibition) at 10uM": 8.77},
      {"smiles": "CCn1c(SCC(=O)Nc2cc(NC(C)=O)ccc2OC)nnc1-c1ccccn1", "hERG current change (%, negative = inhibition) at 10uM": 4.03},
      {"smiles": "CCCc1cc(NCCN(C)C)n2c(nc3ccccc32)c1C#N", "hERG current change (%, negative = inhibition) at 10uM": -7.73},
      {"smiles": "C/C=C/c1ccc(OCC(=O)Nc2cc(OC)c(OC)c(OC)c2)c(OC)c1", "hERG current change (%, negative = inhibition) at 10uM": -3.16},
      {"smiles": "CCc1c(C)c(C#N)c2nc3ccccc3n2c1NCc1ccco1", "hERG current change (%, negative = inhibition) at 10uM": -35.4},
      {"smiles": "COC(=O)C1=C(C(=O)OC)[C@@H]2N(Cc3ccccc3)c3ccccc3[C@@]23C[C@@H](C(=O)OC)N(C(=O)NC(C)(C)C)C3=N1", "hERG current change (%, negative = inhibition) at 10uM": -11.7},
      {"smiles": "COc1ccc(C(=O)/C=C/N(C)C)cc1OC", "hERG current change (%, negative = inhibition) at 10uM": 7.92},
      {"smiles": "COc1ccc2sc3ccccc3c(=O)c2c1", "hERG current change (%, negative = inhibition) at 10uM": -10.1},
      {"smiles": "Nc1nc2ccc(NC(=O)c3ccco3)cc2s1", "hERG current change (%, negative = inhibition) at 10uM": 11.7},
      {"smiles": "C[N+]1(CCCCSc2ccc(O)cc2)CCCCC1.[I-]", "hERG current change (%, negative = inhibition) at 10uM": -51.7},
      {"smiles": "CC(C)=CCN1CCN(CCCc2ccccc2)CC1CCO", "note": "(stereo not shown)", "hERG current change (%, negative = inhibition) at 10uM": -26.8},
      {"smiles": "O=C(COc1ccc(Br)cc1Cl)NNC(=O)c1ccccc1", "hERG current change (%, negative = inhibition) at 10uM": 2.57},
      {"smiles": "Nc1c(C(=O)Nc2ccc(Cl)c(C(=O)O)c2)sc2nc3c(cc12)CCCC3", "hERG current change (%, negative = inhibition) at 10uM": -3.17},
      {"smiles": "Cc1[nH]c2ccccc2c1C(=O)/C=C/c1ccccc1", "hERG current change (%, negative = inhibition) at 10uM": 8.96},
      {"smiles": "COc1ccc(C)cc1NS(=O)(=O)c1ccc2c(c1)oc(=O)n2C", "hERG current change (%, negative = inhibition) at 10uM": 16.2},
      {"smiles": "CC(C)(C)c1ccc(C(=O)Cn2cnnc2C#N)cc1", "hERG current change (%, negative = inhibition) at 10uM": 3.7},
      {"smiles": "CCOc1ccc(OCC)c(NC(=O)CN(c2ccc(C)cc2)S(=O)(=O)c2c(C)noc2C)c1", "hERG current change (%, negative = inhibition) at 10uM": 3.31},
      {"smiles": "O=C(CN1CCCCC1)NC(=O)NCc1ccccc1", "hERG current change (%, negative = inhibition) at 10uM": 14.3},
      {"smiles": "O=C(Cn1cc2c(n1)CCCCC2)NC1CCN(Cc2ccccc2)CC1", "hERG current change (%, negative = inhibition) at 10uM": -58.5},
      {"smiles": "CCN1CCN(c2c(Cl)cccc2NC(=O)c2ccc3nsnc3c2)CC1", "hERG current change (%, negative = inhibition) at 10uM": -49.5},
      {"smiles": "O=S(=O)(c1ccc(-c2csc(=Nc3ccccc3)n2CCCN2CCOCC2)cc1)N1CCOCC1", "hERG current change (%, negative = inhibition) at 10uM": -40.9},
      {"smiles": "O=C(CN1CCN(Cc2ccc(F)cc2Cl)CC1)NCc1ccccc1", "hERG current change (%, negative = inhibition) at 10uM": -23.2},
      {"smiles": "OCC[C@@H]1C[C@@H](O)[C@H](O)[C@@]2(CCCO2)O1", "hERG current change (%, negative = inhibition) at 10uM": 6.76},
      {"smiles": "Cn1cccc1C(=O)OCc1csc(-c2ccccc2)n1", "hERG current change (%, negative = inhibition) at 10uM": -20.9},
      {"smiles": "CC(C)CCNC(=O)C1CCC(=O)N1CCc1ccccc1", "note": "(stereo not shown)", "hERG current change (%, negative = inhibition) at 10uM": 9.14},
      {"smiles": "O=C1C2CCCCN2C(=O)N1CCCN1CCN(c2ccc(F)cc2)CC1", "note": "(stereo not shown)", "hERG current change (%, negative = inhibition) at 10uM": -34.8},
      {"smiles": "C=CCN(CC=C)CC(O)CN(c1cc([N+](=O)[O-])ccc1OC)S(=O)(=O)c1ccccc1", "note": "(stereo not shown)", "hERG current change (%, negative = inhibition) at 10uM": -10.7},
      {"smiles": "CC(=O)N1CCN(C(=O)c2cccc(S(=O)(=O)NCc3ccccc3)c2)CC1", "hERG current change (%, negative = inhibition) at 10uM": 5.5},
      {"smiles": "O=C(Nc1ccc(F)c([N+](=O)[O-])c1)C1CC(=O)N(Cc2ccccc2)C1", "note": "(stereo not shown)", "hERG current change (%, negative = inhibition) at 10uM": -34.4},
      {"smiles": "CCN(CC)CCn1c2c(c(SCC(=O)Nc3cc(C)cc(C)c3)nc1=O)CCC2", "hERG current change (%, negative = inhibition) at 10uM": -62.1},
      {"smiles": "Cc1ccc(OCC(=O)N2CCN(C3CCC(c4ccccc4)CC3)CC2)cc1.O=C(O)C(=O)O", "note": "(stereo not shown)", "hERG current change (%, negative = inhibition) at 10uM": -62.8},
      {"smiles": "O=[N+]([O-])c1ccc(OCC(O)CN2CCN(c3ccccc3F)CC2)cc1", "note": "(stereo not shown)", "hERG current change (%, negative = inhibition) at 10uM": -75.3},
      {"smiles": "CN(Cc1ccccc1)CC(O)COc1ccc(CNCCc2cccnc2)cc1", "note": "(stereo not shown)", "hERG current change (%, negative = inhibition) at 10uM": -11.5},
      {"smiles": "O=C(CCNC(=O)c1ccc([N+](=O)[O-])cc1)NCCc1ccc(Cl)cc1", "hERG current change (%, negative = inhibition) at 10uM": -40.4},
      {"smiles": "CCc1ccc(C(=O)NNC(=O)C2CSC3(C)CCC(=O)N23)cc1", "note": "(stereo not shown)", "hERG current change (%, negative = inhibition) at 10uM": -6.99},
      {"smiles": "OCCCc1nc2n(n1)C(c1cccs1)C=C(c1ccccc1)N2", "note": "(stereo not shown)", "hERG current change (%, negative = inhibition) at 10uM": -38.5},
      {"smiles": "Cc1onc(-c2ccccc2)c1C(=O)N1CCN(S(=O)(=O)c2ccccc2C(F)(F)F)CC1", "hERG current change (%, negative = inhibition) at 10uM": 22.6},
      {"smiles": "Cc1ccn2c(NC(=O)c3ccco3)c(-c3ccccc3)nc2c1", "hERG current change (%, negative = inhibition) at 10uM": -23.7},
      {"smiles": "Cc1ccc(C)c(Cn2nnc3c(=O)[nH]c(C4CCCN(C(=O)c5ccco5)C4)nc32)c1", "note": "(stereo not shown)", "hERG current change (%, negative = inhibition) at 10uM": -38.3},
      {"smiles": "Cl.NC(=NCc1ccccc1)NC(=O)c1nc(Cl)c(N)nc1N", "hERG current change (%, negative = inhibition) at 10uM": -54.2},
      {"smiles": "Cc1ccc(SCc2[nH]nc3c2C(c2cccnc2)C(C#N)=C(N)O3)cc1", "note": "(stereo not shown)", "hERG current change (%, negative = inhibition) at 10uM": -2.64},
      {"smiles": "COc1ccc(CCNC(=O)CCc2nc3sc4c(c3c(=O)[nH]2)CCCC4)cc1", "hERG current change (%, negative = inhibition) at 10uM": 9.78},
      {"smiles": "O=S(=O)(Nc1cccc(-c2cn3cccnc3n2)c1)c1ccc(Cl)cc1", "hERG current change (%, negative = inhibition) at 10uM": 16.4},
      {"smiles": "COc1ccc(OCC(N)=O)cc1", "hERG current change (%, negative = inhibition) at 10uM": 8.9},
      {"smiles": "CCOC(=O)C1(Cc2ccc(Cl)cc2)CCN(C(C)CCn2cccn2)CC1", "note": "(stereo not shown)", "hERG current change (%, negative = inhibition) at 10uM": -87.2},
      {"smiles": "CCN(CC)CCn1c2c(c(SCC(=O)Nc3cc(C)ccc3C)nc1=O)CCC2", "hERG current change (%, negative = inhibition) at 10uM": -61},
      {"smiles": "COc1ccc(S(=O)(=O)N2CCOCC2)cc1NC(=O)CSc1cccc[n+]1[O-]", "hERG current change (%, negative = inhibition) at 10uM": -3},
      {"smiles": "CCC(C)(C)NC(=O)C1c2ccccc2Oc2ccccc21", "hERG current change (%, negative = inhibition) at 10uM": 23},
      {"smiles": "Cn1cc(-c2nnnn2-c2ccc(Cl)cc2)c(=O)c2ccccc21", "hERG current change (%, negative = inhibition) at 10uM": -69.3},
      {"smiles": "Cc1oc(-c2ccccc2Cl)nc1CS(=O)CC(=O)NC1CC1", "note": "(stereo not shown)", "hERG current change (%, negative = inhibition) at 10uM": 7.58},
      {"smiles": "Cc1nc2ncnn2c(C)c1CCC(=O)N1CCc2ccccc2C1", "hERG current change (%, negative = inhibition) at 10uM": -63.4},
      {"smiles": "CCN(CC)S(=O)(=O)c1ccc(N2CCOCC2)c(NC(=S)NC(=O)c2ccco2)c1", "hERG current change (%, negative = inhibition) at 10uM": -66.5}
    ]}
  ]
}
